Screening results (PubChem)
Rows were chosen to be rich in hits. Some 2.6% of all compounds tested hit in one or more screens of this group.
AmpC det inh: Promiscuous and Specific Inhibitors of AmpC Beta-Lactamase (assay with detergent) | Potency, µM (highest dose often 28.7 µM) | actives 0.09% (n = 71,000) | purified AmpC, nitrocefin hydrolysis with detergent | P00811; active = well fitted curve in the direction sought with a large enough effect; inconclusive = small, poorly fitted or top-dose-only effect
Target sequence (P00811 whole entry, looked up): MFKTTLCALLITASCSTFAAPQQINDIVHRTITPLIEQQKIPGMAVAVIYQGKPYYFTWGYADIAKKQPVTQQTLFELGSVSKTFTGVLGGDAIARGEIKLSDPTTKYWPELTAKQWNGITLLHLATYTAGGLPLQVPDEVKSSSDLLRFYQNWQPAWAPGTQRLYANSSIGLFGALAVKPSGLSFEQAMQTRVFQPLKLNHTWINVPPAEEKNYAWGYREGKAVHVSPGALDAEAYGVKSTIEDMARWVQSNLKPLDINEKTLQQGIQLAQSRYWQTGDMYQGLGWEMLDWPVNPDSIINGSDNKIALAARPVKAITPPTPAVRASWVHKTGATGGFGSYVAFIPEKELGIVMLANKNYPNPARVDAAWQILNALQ
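E. coli AmpC (5.3 nM) in 20 mM phosphate pH 7.0 with 0.01% Triton X-100, preincubated 15 min RT with compound; nitrocefin (2 uL of 800 uM stock) hydrolysis followed by 480 nm absorbance every 20 s over 4 min.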
LT uptake inh: qHTS Assay for Anthrax Lethal Toxin Internalization; Potency, µM (series often up to 40 µM), most hits filed as inhibitors; actives 0.67% (n = 70,000); Cells, anthrax lethal toxin internalization, FRET ratio (460/530); also: nearly all actives have a fitted effect of over 50% in size
AmpC inh no det: Promiscuous and Specific Inhibitors of AmpC Beta-Lactamase (assay without detergent) | AID 585, 2007 | P00811 | Potency, µM (highest dose often 28.7 µM) | AmpC nitrocefin hydrolysis, absorbance 480 nm, no detergent | actives 1.8% (n = 71,000)
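AmpC in 20 mM phosphate buffer pH 7.0 was preincubated 15 min at room temperature with compounds. Nitrocefin (800 uM stock) was then added and hydrolysis followed at 480 nm every 20 s for 4 min.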
Prx2 Sm inh: Schistosoma Mansoni Peroxiredoxins (Prx2) | Schistosoma mansoni peroxiredoxin 2 (Prx2) | actives 0.07% (n = 65,000) | Potency, µM | AID 448, 2006 | S. mansoni Prx2 activity coupled to TGR/GSH (TGR is thioredoxin glutathione reductase), NADPH fluorescence loss, qHTS
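Coupled assay in which S. mansoni TGR passes NADPH reducing equivalents via glutathione to Prx2, which reduces H2O2. Compounds were preincubated 15 min at room temperature with 25 nM TGR/50 nM Prx2 mix. Kinetic NADPH fluorescence loss (ex 365/em 450 nm) was monitored.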
Of the large screens only hits and unclear results are named; the others gave an inactive call; ! = not active in a repeat; [ ] = dose if it differs, or a comment. Unless noted, calls follow the shape of the full dose curve.

CCSc1nnc(NC(=O)c2ccc(Br)s2)s1	AmpC inh no det 10µM (no result: LT uptake inh)
O=C(CCCn1c(=O)c2sccc2n(Cc2cc(=O)n3ccccc3n2)c1=O)NCc1ccco1	AmpC inh no det 4µM[single pt active]
Clc1ccc([C@@H](c2ccccc2Cl)C(Cl)Cl)cc1	LT uptake inh inconclusive
Cc1nc2ccccc2c2oc(C(=O)N3CCN(C(=O)c4ccco4)CC3)cc12	none
Cc1ccc(S(=O)(=O)C2(C(=O)NCc3ccc4c(c3)OCO4)CC2)cc1	AmpC inh no det 4µM[single pt active]
COc1ccc(Cn2c(=O)[nH]c3cc(C(=O)NCc4ccc5c(c4)OCO5)ccc3c2=O)cc1	AmpC inh no det 13µM[single pt active]
N#Cc1ccccc1Cn1c(=O)n(Cc2ccc(C(=O)NCc3ccco3)cc2)c(=O)c2sccc21	AmpC inh no det 4µM[single pt active] (no result: Prx2 Sm inh)
Cc1nonc1NC(=O)CSc1nc2cc(Cl)ccc2c2c1CCCC2	AmpC inh no det 13µM
C[C@@H]1O[C@H](OC2[C@@H](O)[C@H](O)C(O)[C@H](O)[C@H]2O)[C@@H](N)C[C@@H]1N=C(N)C(=O)O (some centres not stated)	none
Oc1ccc(CNc2ccc(F)cc2)c2cccnc12	AmpC inh no det 10µM, Prx2 Sm inh inconclusive
CN1CCN(C(=O)C(Cc2ccccc2)NS(=O)(=O)c2ccc3c(c2)CCC(=O)N3)CC1 (configuration not stated)	AmpC inh no det 4µM[single pt active]
CCOc1ccc(-c2nc(-c3ccc(OC)c(OC)c3)no2)cc1OCC	none (no result: LT uptake inh)
CCC(C)C(=O)Nc1nc2c(s1)C(=O)CC(C)(C)C2 (configuration not stated)	AmpC inh no det 4µM[single pt active]
COc1ccc(-c2noc(-c3ccc(Br)o3)n2)cc1OC	LT uptake inh inconclusive
Cc1ccc(-c2csc(N3CCC(C(N)=O)(N4CCCCC4)CC3)n2)cc1	AmpC inh no det 4µM[single pt active]
CCOC(=O)C1C(=O)Oc2ccc3ccccc3c2C1C1CCOC1=O (configuration not stated)	AmpC inh no det 4µM[single pt active]
CC(=O)[C@@]1(O)CC[C@@H]2[C@@H]3CCC4=CC(=O)CC[C@@]4(C)[C@H]3CC[C@]21C	none
CCOC(=O)C1[C@H]2C(=O)N(C(C)c3ccc(OC)cc3)C[C@]23C=C[C@H]1O3 (some centres not stated)	LT uptake inh inconclusive
O=C(NCc1ccc2c(c1)OCO2)c1ccc2c(=O)n(C3CCCC3)c(=O)[nH]c2c1	LT uptake inh inconclusive, AmpC inh no det 7.9µM
Cc1ccc2c(c1)NC(=O)C(CC(=O)NCCCN1CCN(C3CCCCC3)CC1)O2 (configuration not stated)	none
N#Cc1ccccc1Cn1c(=O)n(-c2ccc(CC(=O)NCc3ccco3)cc2)c(=O)c2sccc21	LT uptake inh inconclusive, AmpC inh no det 4µM[single pt active]
N#Cc1cccc(-c2nccc(-n3ccnc3)n2)c1	Prx2 Sm inh inconclusive
Nc1nc(N)c2nc(CNc3ccc(C(=O)N[C@H](CCC(=O)O)C(=O)O)cc3)cnc2n1	LT uptake inh inconclusive
CSc1cccc(NC(=O)c2nnn(Cc3ccccc3)c2N)c1	LT uptake inh inconclusive
Cc1nn(Cc2nc(-c3cccs3)no2)c(C)c1Br	AmpC inh no det 2.51µM[single pt active]
CN(C)Cc1c[nH]c2ccccc12	LT uptake inh inconclusive
CC(C)N(Cc1nc(-c2ccccc2)no1)C(=O)Cc1ccccc1	AmpC inh no det 4µM[single pt active]
Cc1cccc(N2CCN(C(=O)c3cc4c(C)nc5ccccc5c4o3)CC2)c1C	LT uptake inh 10µM
CCOC(=O)c1ccc(NC(=O)C2CCN(S(=O)(=O)CC)CC2)cc1	none
COc1cc(SC)ccc1C(=O)Nc1ccc2c(c1)OCCO2	LT uptake inh 10µM
Cc1c(C(=O)OCc2ccccc2)[nH]c2c1C(=O)CC(c1ccco1)C2 (configuration not stated)	LT uptake inh inconclusive, AmpC inh no det 13µM[single pt active]
O=c1cc(-c2ccc(O)c(O)c2)oc2cc(O)cc(O)c12	LT uptake inh inconclusive, AmpC inh no det 0.5µM!
Cc1cccc2ccccc12	none (no result: Prx2 Sm inh)
NC(=O)C/C=C\CC(N)=O	none
CO[C@H]1COC(=O)C/C=C\[C@H](C)[C@@H](OC)COC(=O)[C@@H](C)COC(=O)C/C=C\[C@@H]1C	none (no result: AmpC det inh, AmpC inh no det, Prx2 Sm inh)
CCOC(=O)c1c(CN(CC)CC)oc2cc(Br)c(O)cc12	LT uptake inh inconclusive, AmpC inh no det 4µM[single pt active]
COc1cc(-c2ccc(N=Nc3ccc4c(S(=O)(=O)O)cc(S(=O)(=O)O)c(N)c4c3O)c(OC)c2)ccc1N=Nc1ccc2c(S(=O)(=O)O)cc(S(=O)(=O)O)c(N)c2c1O	AmpC det inh inconclusive, LT uptake inh inconclusive
O=C(NCc1ccc2c(c1)OCO2)C1CCCN(S(=O)(=O)c2cccnc2)C1 (configuration not stated)	AmpC inh no det 4µM[single pt active]
O=C(Nc1ccc(CN2CCOCC2)cc1)c1ccc(-c2ccc(Br)cc2)o1	LT uptake inh 13µM
O=C(/C=C/c1ccc(O)c(O)c1)OC1C[C@](O)(C(=O)O)C[C@@H](O)[C@H]1O (some centres not stated)	AmpC inh no det inconclusive (no result: Prx2 Sm inh)
CC(C)N(Cc1nc(-c2ccccc2)no1)C(=O)CSc1ccccc1	none
O=C(c1cnn2ccccc12)N(Cc1ccco1)C1CCCC1	AmpC inh no det 4µM[single pt active]
Nc1ncnc2c1c(-c1ccc(Oc3ccccc3)cc1)cn2C1CCCC1	LT uptake inh 16µM
COc1ccccc1OCC(=O)N(Cc1nc(-c2ccc(Cl)cc2)no1)C(C)C	LT uptake inh inconclusive
Cc1ccccc1-c1cncnc1NCc1cccs1	none
O=C(CC1Oc2ccccc2NC1=O)NCCCN1CCN(C2CCCCC2)CC1 (configuration not stated)	AmpC inh no det 4µM[single pt active], Prx2 Sm inh inconclusive
O=C1N[C@@]2(CN3CCC2CC3)C(=O)N1CN(Cc1ccccc1)c1ccccc1	LT uptake inh inconclusive
Cn1c(C(=O)NCCc2c[nH]c3ccccc23)cc2sccc21	LT uptake inh inconclusive
CCc1ccc(C2C(C#N)=C(N)SC(N)=C2C#N)cc1	LT uptake inh 13µM (no result: Prx2 Sm inh)
Cc1oc(-c2cccc(Cl)c2)nc1CN1CCC(C(=O)NCc2ccco2)CC1	LT uptake inh inconclusive
Cc1ccc(C(=O)CC(C(=O)O)n2cccn2)cc1 (configuration not stated)	none
O=C=NC1CCCCC1	none (no result: Prx2 Sm inh)
Cc1nc2cc(-c3cccc(F)c3)nn2c(C)c1CCC(=O)N1CCN(c2ccccn2)CC1	AmpC inh no det 4µM[single pt active]
CCOC(=O)C1CCN(CCC(=O)Nc2cccc(Cl)c2)CC1	LT uptake inh 10µM
CCOC(=O)C1=C(C)Nc2nnnn2C1c1ccc(OC)c(Br)c1 (configuration not stated)	AmpC inh no det 4µM[single pt active]
Cc1csc(NC(=O)C2CCCN(S(=O)(=O)c3cccnc3)C2)n1 (configuration not stated)	AmpC inh no det 3.2µM[single pt active]
O=c1c(O)c(-c2ccc(O)c(O)c2)oc2c(OC[C@H]3O[C@@H](O)[C@@H](O)[C@H](O)[C@@H]3O)c(O)cc(O)c12	none
